Shiga toxin inh: blocks Shiga toxin action in Vero cells. Vero cells, Shiga toxin protein synthesis inhibition reporter. inhibition, % at 38.7 µM. 290,000 compounds, 9.2% hits. AID 2315; in the data active means inhibition mostly above about 28%, no sharp cut-off; inactive means mostly below about 43%; further: 0% is about no effect
Cycloheximide cs: affects cycloheximide protein synthesis inhibition readout, counter-screen; max response, %; 300,000 compounds, 12% hits; cell reporter, cycloheximide protein synthesis inhibition counterscreen; in the data active means max response mostly above about 13%, no sharp cut-off; inactive means mostly below about 14%; further: read at 38.3 µM for the half of the compounds with a filed dose; 0% is about no effect
SARS PLpro yeast-1: SARS-CoV PLP inhibition in yeast. Potency, µM (top dose mostly 32.9 µM), for the others: at the highest dose activity, positive = growth rescue, hits mostly activators. S. cerevisiae expressing SARS-CoV PLpro, growth rescue. 330,000 compounds, 0.19% hits; calls by dose curve; further: potency means the concentration at half of the fitted maximal effect; 0% is about no effect; nearly all actives have a fitted effect of over 55% in size
NS1 function inh: inhibitors of influenza NS1 protein function; Potency, µM (series often up to 46.1 µM), inactives show at the top dose activity, positive = more growth; 270,000 compounds, 0.4% hits; AID 2326; calls by dose curve; further: potency means the concentration at half of the fitted maximal effect; actives are rising curves; nearly all actives have a fitted effect of over 50% in size
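Recovery from NS1-induced slow growth read by OD600 in budding yeast switched to galactose assay medium (pH 6.0, -URA) at 1:100 dilution. Compound 23 nl per well; the matching strain lacking NS1 serves as control.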
LmPK inhibitor: blocks Leishmania mexicana pyruvate kinase activity. Q27686. purified LmPK, Kinase-Glo ATP luminescence, 1 h. Potency, µM (top dose mostly 57.5 µM), for inactives: top-dose activity change, negative = inhibition, actives largely listed as inhibitors. 290,000 compounds, 0.37% hits. AID 1721; further: potency means the concentration at half of the fitted maximal effect; on the % scale 0 is the no-effect control and ±100 the full control effect
Target sequence (Q27686 whole entry, looked up): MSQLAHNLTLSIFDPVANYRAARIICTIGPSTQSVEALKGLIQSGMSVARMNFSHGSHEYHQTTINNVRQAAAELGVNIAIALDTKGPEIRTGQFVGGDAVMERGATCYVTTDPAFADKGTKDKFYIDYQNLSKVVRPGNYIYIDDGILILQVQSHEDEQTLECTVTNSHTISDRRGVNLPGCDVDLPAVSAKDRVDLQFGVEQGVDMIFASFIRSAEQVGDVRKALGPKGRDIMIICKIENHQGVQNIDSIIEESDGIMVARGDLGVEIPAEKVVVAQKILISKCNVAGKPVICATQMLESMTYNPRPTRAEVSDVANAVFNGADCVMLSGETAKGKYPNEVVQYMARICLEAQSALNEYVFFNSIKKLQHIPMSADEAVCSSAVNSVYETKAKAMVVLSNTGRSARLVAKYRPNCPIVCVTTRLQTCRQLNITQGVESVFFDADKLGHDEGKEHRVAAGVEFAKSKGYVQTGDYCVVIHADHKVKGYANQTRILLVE
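0.1 nM LmPK, 0.5 mM PEP, 0.1 mM ADP; 50 mM imidazole pH 7.2, 7 mM MgCl2, 50 mM KCl; 1 h RT. Kinase-Glo luminescence readout, normalized to no-enzyme (full inhibition) and uninhibited wells.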
Tb PYK inh: blocks Trypanosoma brucei pyruvate kinase. Q57TT1. Potency, µM (doses to about 76.8 µM), inactives show at the top dose activity, negative = inhibition, actives largely listed as inhibitors. TbPYK enzyme, Kinase-Glo Plus ATP luminescence, 45 min. 410,000 compounds, 0.12% hits; further: potency means the concentration at half of the fitted maximal effect; on the % scale 0 is the no-effect control and ±100 the full control effect; nearly all actives have a fitted effect of over 50% in size
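Readout: single end-point luminescence (Kinase-Glo Plus, 10 min). Reaction conditions were TbPYK/substrate plus 130 uM ADP, 45 min at RT, pH 7.2 TEA buffer. No-enzyme wells served as controls, and data were normalized before concentration-response fitting.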
SARS PLpro yeast-2: Rescues yeast growth by inhibiting SARS-CoV PLpro; shares compounds with SARS PLpro yeast-1; yeast expressing SARS-CoV PLpro, growth phenotype rescue; calls only; 1,000 compounds, 19% hits; call rule not given here
The depositor's hits bear a star; i = inactive; u = inconclusive; x = no result given; + = active, no number. Many of the other results were omitted from the sample, so hits are more common in it than they were. Unless noted, the call rests on the fitted dose curve; in most records, active means well fitted curve in the direction sought with a large enough effect; inconclusive means small, poorly fitted or top-dose-only effect, or another doubt; inactive means no such curve, though single readings can be large; an effect the other way counts as inactive or inconclusive.

SMILES	Shiga toxin inh	Cycloheximide cs	SARS PLpro yeast-1	NS1 function inh	LmPK inhibitor	Tb PYK inh	SARS PLpro yeast-2
O=C(CNCc1ccc(Cl)cc1)Nc1ccc(C(=O)N2CCCCC2)cc1	-11	-2	0%	-3%	0%	37%	x
O=C(COc1ccccc1)Nc1nnc(S(=O)(=O)Nc2ccccc2)s1	-2	-3	-9%	15%	-1%	-3%	x
O=C(N=C1SCC(=O)N1c1ccccc1)c1ccco1	47	31*	u	9%	-4%	0%	i
Cc1ccc(C(=O)NC(=S)Nc2ccccc2N2CCCC2)cc1[N+](=O)[O-]	-1	5	u	17%	-1%	-13%	+
CN(C)CCNC(=S)Nc1cccc(Cl)c1	47	-1	u	26%	-3%	-21%	i
Cc1ccc(CCNS(=O)(=O)c2c(C)nc3sc(C)c(C)n3c2=O)cc1	x	x	x	x	x	-5%	x
O=C(Cc1ccc(O)cc1)N/N=C/c1cccs1	0	9	0%	-3%	-1%	2%	x
CCOc1ccc(S(=O)(=O)NC(C)C(=O)NCc2ccc3c(c2)OCO3)cc1 (stereo unspecified)	-8	-4	0%	5%	0%	-5%	x
Cc1ccc(N2CN(Cc3ccco3)CNC2=S)c(C)c1	9	-1	u	20%	-3%	3%	u
Cc1ccc(NC(=O)C2CCN(C(=O)NC3CCCCC3)CC2)c(C)c1	-3	-2	-3%	4%	3%	-1%	x
COc1ccc(CNC(=O)C[C@H]2C[C@H](C(=O)N3CCOCC3)[C@@]3(CCC4CCCC4)c4[nH]c5cc(CCC(=O)N(C)C)ccc5c4CCN3C2=O)cc1OC	x	x	u	x	x	-1%	i
O=S(=O)(NC1CCCCCCC1)c1ccccc1	-6	0	0%	-10%	-6%	-6%	x
CCC(C)n1c(O)c(/C=N/NC(=O)c2ccncc2)c(=O)[nH]c1=S (stereo unspecified)	10	-5	11µM*	26%	-1%	2%	i
COc1cc(C(=O)NC2CCN(Cc3nnnn3Cc3cccs3)CC2)cc(OC)c1OC	14	-2	4µM*	-9%	2%	5%	i
O=C(Nc1ccc(Cl)c(S(=O)(=O)N2CCCCC2)c1)c1ccncc1	x	x	5µM*	x	x	-3%	i
COc1ccc(C=NNC(=S)NN=Cc2ccc(OC)c(OC)c2)cc1OC	x	x	x	x	x	8%	x
NNC(=O)c1cc2c(ccc3ccccc32)o1	2	-1	1%	7%	3%	-2%	x
O=C(CNC(=O)c1ccco1)OC(C(=O)c1ccccc1)c1ccccc1 (stereo unspecified)	2	-4	u	-21%	0%	5%	i
CC(=O)O[C@@]12CO[C@@H]1C[C@@H](O)[C@@]1(C)C(=O)[C@H](O)C3=C(C)[C@@H](OC(=O)[C@H](O)[C@@H](NC(=O)c4ccccc4)c4ccccc4)C[C@@](O)([C@@H](OC(=O)c4ccccc4)C12)C3(C)C (stereo partly specified)	-5	-3	u	-10%	-8%	0%	u
CNC(=S)N/N=C(\C)c1ccc2c(c1)OCCO2	36	19*	u	3%	-1%	-3%	+
CC(C)(C)OC(=O)C[C@@H]1C/C=C\C[C@H](CC(=O)N[C@H](CO)Cc2ccccc2)C(=O)N[C@H](C(C)(C)C)COC1=O	x	x	-4%	x	x	6%	x
Fc1ccccc1OCCCCCN1CCCC1	-9	9	2.5µM*	6%	-8%	-5%	i
COC(=O)c1c(NS(=O)(=O)c2ccc(C)cc2)sc2c1CCC(C)C2 (stereo unspecified)	-4	-3	u	-3%	8%	-9%	+
O=C(Nc1cccc(NC(=O)C2CCCO2)c1)C1CCCO1 (stereo unspecified)	-4	-4	12%	2%	-4%	1%	x
CCCOc1ccc(/C=N/Nc2cc(N3CCOCC3)ncn2)c(O)c1	-3	-1	5µM*	-25%	0%	-2%	+
SMILES	Shiga toxin inh	Cycloheximide cs	SARS PLpro yeast-1	NS1 function inh	LmPK inhibitor	Tb PYK inh	SARS PLpro yeast-2
C=Cc1ccccc1	x	x	x	x	x	8%	x
CC(C)CNC(=O)c1cc([N+](=O)[O-])ccc1N1CCOCC1	-8	3	u	2%	2%	-10%	i
Cc1c(C(=O)NC(Cc2ccccc2)c2nc3ccccc3[nH]2)cccc1[N+](=O)[O-] (stereo unspecified)	-6	1	-11%	-2%	1%	3%	x
CCc1nc(Nc2ccc(OC)c(OC)c2)c2nnn(Cc3ccccc3Cl)c2n1	11	-2	18µM*	3%	0%	7%	+
CCc1ccc(CNC(=O)CCCn2nc(C)n3ccnc3c2=O)cc1	-6	1	u	7%	-5%	-2%	i
S=C(NCc1ccccc1)N/N=C/c1cccs1	12	10	5.6µM*	12%	1%	2%	+
Cc1cccc(C)c1NC(=O)CCSc1nc(-c2ccc3c(c2)OCO3)cc(C(F)(F)F)n1	x	x	x	x	x	3%	x
Cc1ccc(C)c(CSc2nc3ccncc3n2CC(=O)Nc2ccc(N(C)C)cc2)c1	x	x	x	x	x	-12%	x
CN(CC(=O)Nc1ccc(Cl)c(C(F)(F)F)c1)C(=O)/C=C/c1cccs1	x	x	u	x	x	0%	i
O=C(Cc1cc(=O)[nH]c(=O)[nH]1)N1CCN(C(=O)c2ccco2)CC1	-1	-6	1.8µM*	-8%	0%	-5%	i
CCCCCC(=O)Nc1ccc(Cc2ccncc2)cc1	23	11	13µM*	-16%	2%	-10%	i
CCCC(=O)NC(c1cccs1)c1cc([N+](=O)[O-])c2cccnc2c1O (stereo unspecified)	15	-1	x	8%	-3%	-15%	i
Cc1ccsc1C1Nc2ccc3ncccc3c2C2=C1C(=O)CC(C)(C)C2 (stereo unspecified)	-16	8	11µM*	21%	2%	4%	i
CCOc1cc2sc(N3CCC(C(=O)Nc4ccc(CC)cc4)CC3)nc2cc1Br	x	x	x	x	x	-9%	x
COc1cccc(C(=O)NCC(=O)NCc2cc(=O)n(C)c(=O)n2C)c1	-10	-3	-1%	-10%	1%	-5%	x
O=C(OCc1ccc(Cl)cc1)c1cnccn1	-27	1	-4%	-4%	-9%	0%	x
COc1cccc(C(=O)NC(=S)NCc2ccco2)c1	40*	23*	u	1%	0%	-12%	+
Cc1cccc(C2NC(c3cccc(C)c3)C([N+](=O)[O-])C(C)(C)C2[N+](=O)[O-])c1 (stereo unspecified)	-3	-3	u	18%	2%	-2%	i
CCOc1ccc(NC(=O)CC2S/C(=N/N=C3CCCCCC3)NC2=O)cc1 (stereo unspecified)	1	-2	u	0%	-5%	2%	i

Screening data from PubChem.
